# Laboratory results reported in article PMC11208138.
# Key:
# Assay in all cases: cross-link between two proteins; cross-linking mass spectrometry
# [1] = molecular target: Heterogeneous nuclear ribonucleoproteins C1/C2 (UniProt P07910)
# NHP2-like protein 1 = NHP2-like protein 1 (UniProt P55769)
# [2] = molecular target: Ubiquitin carboxyl-terminal hydrolase 39 (UniProt Q53GS9)
# [3] = molecular target: Serine/arginine-rich splicing factor 1 (UniProt Q07955)
# Chain of Serine/arginine-rich splicing factor 1 (Q07955 whole entry): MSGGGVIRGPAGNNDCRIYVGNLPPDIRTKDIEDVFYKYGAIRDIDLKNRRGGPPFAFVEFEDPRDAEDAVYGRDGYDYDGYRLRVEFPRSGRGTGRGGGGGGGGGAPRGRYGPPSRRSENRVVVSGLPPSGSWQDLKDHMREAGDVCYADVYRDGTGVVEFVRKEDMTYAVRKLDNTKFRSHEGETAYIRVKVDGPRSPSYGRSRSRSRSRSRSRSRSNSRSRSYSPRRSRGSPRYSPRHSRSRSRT
# Chain of Ubiquitin carboxyl-terminal hydrolase 39 (Q53GS9 whole entry): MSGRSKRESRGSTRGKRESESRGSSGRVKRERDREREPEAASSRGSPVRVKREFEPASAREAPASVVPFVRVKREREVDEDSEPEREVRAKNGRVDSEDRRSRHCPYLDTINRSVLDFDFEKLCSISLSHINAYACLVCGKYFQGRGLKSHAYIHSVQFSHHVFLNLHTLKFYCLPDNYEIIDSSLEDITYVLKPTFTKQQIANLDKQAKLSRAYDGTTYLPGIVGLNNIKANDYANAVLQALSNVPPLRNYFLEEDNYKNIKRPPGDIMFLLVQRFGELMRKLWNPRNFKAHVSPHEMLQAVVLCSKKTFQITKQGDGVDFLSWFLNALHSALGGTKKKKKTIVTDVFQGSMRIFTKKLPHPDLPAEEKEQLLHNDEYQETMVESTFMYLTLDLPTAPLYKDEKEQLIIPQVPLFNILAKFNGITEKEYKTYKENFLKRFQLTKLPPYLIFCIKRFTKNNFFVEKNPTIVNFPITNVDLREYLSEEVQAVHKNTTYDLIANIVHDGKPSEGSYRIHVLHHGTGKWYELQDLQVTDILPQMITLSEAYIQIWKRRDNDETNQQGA
# Chain of Heterogeneous nuclear ribonucleoproteins C1/C2 (P07910 whole entry): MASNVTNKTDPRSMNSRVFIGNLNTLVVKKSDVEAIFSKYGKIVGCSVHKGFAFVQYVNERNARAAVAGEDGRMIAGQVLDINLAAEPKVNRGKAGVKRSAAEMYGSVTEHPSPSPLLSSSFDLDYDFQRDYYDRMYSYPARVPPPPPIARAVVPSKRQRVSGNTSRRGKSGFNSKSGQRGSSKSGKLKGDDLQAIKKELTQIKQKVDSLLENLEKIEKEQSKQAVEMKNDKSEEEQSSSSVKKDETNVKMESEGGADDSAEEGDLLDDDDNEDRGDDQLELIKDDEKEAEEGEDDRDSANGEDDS
# Chain of NHP2-like protein 1 (P55769 whole entry): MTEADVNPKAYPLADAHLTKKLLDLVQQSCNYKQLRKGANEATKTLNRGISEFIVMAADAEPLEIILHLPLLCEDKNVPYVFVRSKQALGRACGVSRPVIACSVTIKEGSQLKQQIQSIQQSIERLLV
substance,measurement,setting,value
"Survival of motor neuron-related-splicing factor 30, O75940",listed as a hit,[1],yes
"Pre-mRNA-processing factor 6, O94906",listed as a hit,NHP2-like protein 1,yes
same,listed as a hit,[2],yes
"Probable ATP-dependent RNA helicase DDX5, P17844",listed as a hit,[3],yes
